# Screening results deposited in PubChem BioAssay by National Center for Advancing Translational Sciences (NCATS).
# Compounds with a hit are over-represented: about 19% of the library has one in this group of screens.
# HT1080-NT tox = kills 2HG-producing HT-1080-NT fibrosarcoma cells | HT-1080-NT fibrosarcoma viability, CellTiter-Glo ATP luminescence, 48 h | Potency, µM (doses to about 46.1 µM), hits mostly cytotoxic | 1.6% of 360,000 active | AID 686970;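 further: NT is the 2HG producing partner of a matched IDH1 knockdown line; nearly all actives have a fitted effect of over 55% in size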
#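 Viability by CellTiter-Glo luminescence after 48 h compound exposure at 37C of HT-1080-NT cells (750/well, RPMI, 5% FBS). % activity scaled between DMSO wells and medium-only wells, then curve-fitted and categorized by curve class.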
# HT1080 IDH1KD tx = toxicity to HT-1080 IDH1 knockdown cells (counter line) | HT-1080 IDH1 knockdown viability, ATP luminescence, 48 h | Potency, µM (top dose mostly 46.1 µM), hits mostly cytotoxic | 2% of 360,000 active | AID 686971
#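 Viability of IDH1-knockdown HT-1080 fibrosarcoma cells was assessed by CellTiter-Glo after 48 h at 37 °C with titrated compound; concentration-effect curves were classified by fit quality and response size.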
# DT40 TDP1 no CPT = qHTS for Inhibitors of human tyrosyl-DNA phosphodiesterase 1 (TDP1): qHTS in cells in absence of CPT | DT40 Tdp1-/- hTDP1 cells, no CPT, ATP luminescence, 48 h | Potency, µM (doses to about 46.2 µM), hits mostly inhibitors | 15% of 420,000 active; further: nearly all actives have a fitted effect of over 55% in size
#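 Luminescent ATP content (CellTiter-Glo) served as the growth readout. Knockout chicken DT40 cells expressing human TDP1 were exposed to compounds without camptothecin for a minimum 48 hr at 37 °C.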
# DT40 TDP1 CPT = DT40-hTDP1 cell growth loss with CPT; 12% of 420,000 active; Potency, µM (series often up to 46.2 µM), actives largely listed as inhibitors; chicken DT40 Tdp1-/-;hTDP1 cells + 20 nM CPT, ATP luminescence, 48 h; further: nearly all actives have a fitted effect of over 55% in size
#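 Chicken DT40 Tdp1-/- cells complemented with human TDP1, 400 cells/well, exposed to compounds plus 20 nM camptothecin for at least 48 h at 37 C; viability read as ATP content by CellTiter-Glo luminescence.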
# IL-1B inflam inh = inflammasome signaling inhibition, IL-1 beta readout. 4.7% of 360,000 active. activity change, % at 57.5 µM. THP-1 LPS/ATP IL-1B secretion, AlphaLISA, 16 h; active compounds read low; in the data active means activity change below about -50%; inconclusive means mostly about -30% to -49%
#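 THP-1 cells pretreated 1 hr with compounds (up to 57.5 uM final), then stimulated with LPS (250 ng/mL final) plus ATP (1.25 mM final); secreted IL-1B measured by AlphaLISA after 16 hr, decreased signal indicating inhibition.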
# A number is an active result; . = inactive; ? = inconclusive; / = no result shown; [ ] = dose if it differs, or a comment. Unless noted, the call rests on the fitted dose curve; in most records, active means well fitted curve in the direction sought with a large enough effect; inconclusive means small, poorly fitted or top-dose-only effect, or another doubt; inactive means no such curve, though single readings can be large; an effect the other way counts as inactive or inconclusive.
SMILES,HT1080-NT tox,HT1080 IDH1KD tx,DT40 TDP1 no CPT,DT40 TDP1 CPT,IL-1B inflam inh
CCCCC1CC2=C(C(=O)OC(C)(C)O2)C(c2ccc(Cl)cc2)O1 (stereo unspecified),.,.,?,?,.
CC(Sc1nc(-c2ccccc2)cs1)C(=O)Nc1ccc(Cl)cn1 (stereo unspecified),.,.,?,.,.
COc1ccc(O)c(C2=Nc3ccccc3N=C(c3ccccc3)C2)c1,.,.,18µM,23µM,.
CCOc1ccc(CCNC(=O)c2ccc3c(c2)c(C)c(C)n3Cc2ccccc2)cc1OCC,/,/,13µM,16.4µM,/
Cc1cc2c(cc1C)NC(CC(=O)Nc1cccc(C)c1C)C(=O)N2 (stereo unspecified),/,/,16µM,15µM,/
CCCCn1c(N)c(N(CCOC)C(=O)c2oc3ccc(OCC)cc3c2C)c(=O)[nH]c1=O,.,.,.,.,.
CC(C)C(NC(=O)c1c(F)cccc1F)C(=O)N1CCN(S(=O)(=O)/C=C/c2ccccc2)CC1 (stereo unspecified),.,.,.,.,.
CCCCOc1ccc(C(=O)Nc2cc(-c3cn4cccnc4n3)ccc2OC)cc1,/,/,.,.,/
CCN1C(=O)c2ccccc2Sc2ccc(C(=O)NCCCN3CCOCC3)cc21,.,.,.,.,.
COc1ccc(NC(=O)c2cc(-c3cc(F)ccc3OC)n[nH]2)c(OC)c1,.,?,?,26µM,/
CN(c1ccccc1)S(=O)(=O)c1cccc(C(=O)OCC(=O)NCc2ccc3c(c2)OCO3)c1,.,.,.,.,.
O=C(OCc1ccc(F)cc1)c1cc(S(=O)(=O)N2CCCCC2)ccc1N1CCOCC1,.,.,12µM,29µM,.
O=C(Nc1cccnc1)C1Cc2c(-c3ccc4c(c3)OCO4)ccnc2O1 (stereo unspecified),?,?,1.03µM,20.6µM,-56.8
O=C(Cn1cnc2c(nc3n2CCCCC3)c1=O)Nc1ccc(F)cc1,/,/,.,.,/
Cc1cc(OCC(=O)N(Cc2ccccc2)C2CCS(=O)(=O)C2)ccc1Cl (stereo unspecified),.,.,.,.,.
O=C(CCC(=O)c1cccs1)OCC(=O)N1CCN(C(=O)c2ccco2)CC1,.,.,.,.,.
COc1ccc(S(=O)(=O)N(CC(=O)NCc2ccccc2)c2ccc(C)cc2)cc1OC,/,/,6.51µM,?,/
O=C(NCc1ccc(F)cc1)c1ccc(CS(=O)(=O)c2ccc(Br)cc2)o1,.,.,10µM,?,?
CCOC(=O)c1[nH]c2ccc(C)cc2c1NC(=O)CN1CCCCC1,.,.,?,.,.
CCN1CCN(S(=O)(=O)c2ccc(Cl)c(C(=O)N(C)Cc3cccc(Cl)c3Cl)c2)CC1,.,.,20.6µM,16.4µM,-69.0
CN1CCN(C(=O)C2CCN(S(=O)(=O)c3ccc4c(c3)oc(=O)n4C)CC2)CC1,.,.,.,.,.
COC(=O)c1c[nH]c2c1-c1cc(C(=O)OCc3ccccc3)n(S(=O)(=O)c3ccc(C)cc3)c1C(=O)C2=O,?,21µM,0.58µM,0.58µM,.
C=CCOc1nc2c(c(=O)n(C)c(=O)n2C)n1C,.,.,.,.,.
COc1ccc(CCNC(=O)c2cc(-c3cc(Cl)ccc3O)n[nH]2)cc1OC,?,.,12µM,?,.
CN(C)N1C(N)=C(C#N)C(c2ccc3c(c2)OCO3)C2=C1CCCC2=O (stereo unspecified),.,.,.,.,.
SMILES,HT1080-NT tox,HT1080 IDH1KD tx,DT40 TDP1 no CPT,DT40 TDP1 CPT,IL-1B inflam inh
Cn1nc(C(=O)Nc2nc(-c3ccccn3)cs2)c2ccccc2c1=O,.,.,1.3µM,4.61µM,.
Cn1c(SCC(=O)Nc2ccccc2C(F)(F)F)nc2c(c1=O)SCC2,?,.,10µM,16µM,.
O=C(Cn1nc(C(F)(F)F)cc1C1CC1)NCc1ccccc1F,.,.,.,?,.
COC(=O)Nc1sc2c(c1C(N)=O)CCCCCC2,.,.,21µM,16µM,.
O=C(CN1C(=O)CSC1=O)c1ccccc1,.,.,.,.,.
CCCOC(=O)c1ccc(NC(=O)c2cccc(S(=O)(=O)N3CCN(C(C)=O)CC3)c2)cc1,?,.,16µM,?,.
CCOC(=O)CCCCCC(=O)Nc1ccc2c(c1)CC(=O)N([C@H](C)CO)C[C@@H](C)[C@H](CN(C)Cc1ccc3c(c1)OCO3)O2,.,.,?,?,.
CCOC(=O)/C(=C/c1cn(C)c2ccccc12)NC(=O)c1ccccc1,.,.,?,.,.
NC(=O)c1nsc(C(=O)N(c2ccccc2)C(C(=O)NC2CCCC2)c2ccncc2)c1N (stereo unspecified),.,.,.,.,.
Cc1cc(-n2c(C)cc(C(=O)COc3ccc(F)c(F)c3)c2C)no1,.,.,21µM,23µM,.
CCN(CC)C(=O)[C@H]1CC(CC(=O)NC/C=C(\C)CCC=C(C)C)C(=O)N2CCc3c([nH]c4ccc(OC)cc34)[C@]12C (stereo partly specified),?,16µM,?,?,-78
O=C(Nc1ccc(S(=O)(=O)N(Cc2ccccc2)c2ccccc2)cc1)c1ccc(F)cc1,/,/,6.5µM,23µM,/
COc1ccc(OC)c(C(C(=O)NC2CCCCC2)N(C(=O)c2snc(C(N)=O)c2N)c2ccccc2OC)c1 (stereo unspecified),.,.,?,?,.
COc1ccc(OC)c(NC(=O)c2cc(OC(C)=O)cc(C(=O)Nc3cc(OC)ccc3OC)c2)c1,.,.,10µM,?,.
COc1cc2nc(N3CCCC(O)C3)c(CNCc3ccccc3F)cc2c(OC)c1OC (stereo unspecified),/,/,.,.[9.04 µM],/
O=C(Cn1ccc2cc(S(=O)(=O)N3CCCCC3)ccc21)NCc1ccccc1Cl,/,/,21µM,18µM,/
NC(=O)c1nsc(C(=O)N(c2ccc(F)cc2)C(C(=O)NCC2CCCO2)c2c[nH]c3ccccc23)c1N (stereo unspecified),.,.,?,?,-60
CCOCc1nc(N)nc(N)c1-c1cccc(Cl)c1,?,?,7.31µM,8.2µM,.
COc1ccc(C2=CC(=O)CC(c3ccc(F)cc3)C2)cn1 (stereo unspecified),.,.,?,15µM,.
COc1ccccc1/C=N/NC(=O)CC(=O)NCc1ccccc1,.,.,.,.,-51.1
COc1ccc(N=C2C(=S)N(c3ccc(OC)cc3)C(=NS(=O)(=O)c3ccccc3)N2c2ccccc2)cc1,.,.,1.5µM,1.5µM,.
CC(=O)c1c(N2CCN(Cc3ccccc3)CC2)nc(=S)n(-c2ccccc2)c1C,.,.,23.1µM,?,.
Cc1ccsc1/C=N/NC(=O)C1C(=O)NCC1c1ccccc1 (stereo unspecified),.,.,.,.,.
Cc1cc(Cl)cc2c1NC(=O)[C@]21[C@@H]2C(=O)N(Cc3ccccc3)C(=O)[C@@H]2[C@@H]2CCCN21,.,?,?,.,.
CC(=O)N1CCc2c(sc(NC(=O)CS(=O)(=O)c3ccc(F)cc3)c2C(N)=O)C1,.,.,.,.,.
Cc1ccc(N2C(=O)C3C4C=CC(CNC(=S)N5CCN(c6ccccn6)CC5)(O4)C3C2=O)cc1 (stereo unspecified),.,.,18.4µM,23.1µM,.
